Experiments:
Type in all cases: functional
[1] = target: Solute carrier family 2, facilitated glucose transporter member 1 (Homo sapiens) (UniProt P11166); test: ST_JUDE_LEISH: Cytotoxicity at 2uM final concentration against transgenic Leishmania Mexicana promastigotes LmGLUT1 that are glucose transport deficient and complemented with the human glucose transporter GLUT1. Activity is measured by DNA content using SYBR green in vitro
[2] = target: Hexose transporter 1 (Plasmodium falciparum) (UniProt O97467); test: ST_JUDE_LEISH: Cytotoxicity at 2uM final concentration against transgenic Leishmania Mexicana promastigotes LmPfHT that are glucose transport deficient and complemented with the Plasmodium falciparum hexose transporter. Activity is measured by DNA content using SYBR green in vitro
[3] = target: Glucose transporter (Leishmania mexicana) (UniProt O61059); test: ST_JUDE_LEISH: Cytotoxicity at 2uM final concentration against transgenic Leishmania Mexicana promastigotes LmGT2 that are glucose transport deficient and complemented with the L. Mexicana glucose transporter 2. Activity is measured by DNA content using SYBR green in vitro

Sequence of Solute carrier family 2, facilitated glucose transporter member 1 (Homo sapiens) (P11166 whole entry): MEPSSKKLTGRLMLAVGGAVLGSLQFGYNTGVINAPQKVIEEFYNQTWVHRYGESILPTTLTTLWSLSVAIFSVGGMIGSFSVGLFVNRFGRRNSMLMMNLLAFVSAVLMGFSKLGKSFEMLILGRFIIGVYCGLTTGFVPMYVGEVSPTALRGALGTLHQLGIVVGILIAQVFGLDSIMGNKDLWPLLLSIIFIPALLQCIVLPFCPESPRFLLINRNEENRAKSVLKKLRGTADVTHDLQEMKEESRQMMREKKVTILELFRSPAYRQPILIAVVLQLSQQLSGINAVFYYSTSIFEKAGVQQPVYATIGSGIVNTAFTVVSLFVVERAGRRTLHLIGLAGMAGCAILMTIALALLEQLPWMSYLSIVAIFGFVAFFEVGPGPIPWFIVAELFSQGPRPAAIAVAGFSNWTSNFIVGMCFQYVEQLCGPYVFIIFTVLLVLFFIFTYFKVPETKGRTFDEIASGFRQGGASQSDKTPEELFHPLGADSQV

Compound: CCN(CC)CCCCCNc1c2ccc(Cl)cc2nc2ccc(OC)cc12
- inhibition [1]: 2.17%
- inhibition [2]: 1.26%
- inhibition [3]: 1.52%

Compound: CN1CCCC(COc2cc3c(cc2Br)CCN3C(=O)Nc2ccc(-c3ccncc3)c(Cl)c2)C1 (stereo not drawn)
- inhibition [1]: 9.37%
- inhibition [2]: 5.78%
- inhibition [3]: 3.35%

Compound: CC1(C)NC(N)=NC(=N)N1OCCCOc1ccccc1Cl
- inhibition [1]: 8.95%
- inhibition [2]: 10%
- inhibition [3]: 12%

Compound: Cc1cc(C)n(-c2nc(Nc3cccc(C(F)(F)F)c3)nc(-n3nc(C)cc3C)n2)n1
- inhibition [1]: -2.75%
- inhibition [2]: -3.09%
- inhibition [3]: -1.11%

Compound: CCOc1cc(C(=O)Nc2ccc3nc(N(CC)CC)cc(C)c3c2)cc(OCC)c1OCC
- inhibition [1]: -0.12%
- inhibition [2]: -0.88%
- inhibition [3]: -3.87%

Compound: Cc1ccc(C(=O)Nc2cccc(-c3ccc(N4CCN(C)CC4)nn3)c2)cc1[N+](=O)[O-]
- inhibition [1]: 1.32%
- inhibition [2]: -0.23%
- inhibition [3]: -1.16%

Compound: CCCCCCCCN1CCCN(C(=O)c2cccc(NC(=O)Nc3ccc4ccccc4c3)c2)CC1
- inhibition [1]: 0.2%
- inhibition [2]: -0.59%
- inhibition [3]: -0.77%

Compound: COc1cccc(OC)c1-c1ccccc1NC(=O)N1CCCc2cc(C)ccc21
- inhibition [1]: 2.46%
- inhibition [2]: 2.69%
- inhibition [3]: 2.07%

Compound: COc1ccc2[nH]ccc(=NN=Cc3ccc(Cl)cc3)c2c1
- inhibition [1]: 1.86%
- inhibition [2]: 3.19%
- inhibition [3]: 0.32%

Compound: O=C(/C=C/c1ccc(Cl)c(Cl)c1)NCCCCCN1CCCN(C(=O)Nc2cccc(F)c2)CC1
- inhibition [1]: 0.1%
- inhibition [2]: 0.29%
- inhibition [3]: 3.86%

Compound: O=C(NCc1ccc(Cl)c(Cl)c1)c1ccc(-c2nc3ccc(F)cc3[nH]2)cc1
- inhibition [1]: 12.4%
- inhibition [2]: 11.1%
- inhibition [3]: 11.6%

Compound: COc1ccc(-c2cnc3ccc(NCc4ccc(F)cc4)nn23)cc1OC
- inhibition [1]: 4.06%
- inhibition [2]: 4.1%
- inhibition [3]: 1.96%

Compound: CCC1(CC)CN(c2ccccc2)c2ccc(O)cc2S(=O)(=O)C1CC(C)C (stereo not drawn)
- inhibition [1]: 0.72%
- inhibition [2]: 0.32%
- inhibition [3]: 0.3%

Compound: O=C(Nc1ccc(Cn2nc(Cl)c(N3CCCNCC3)cc2=O)cc1)Nc1ccc(-c2ccccc2)cc1
- inhibition [1]: 19.7%
- inhibition [2]: 15.5%
- inhibition [3]: 16.6%

Compound: Cn1cncc1C(=O)Nc1cccc(-c2ccc(-c3nc4ccccc4[nH]3)cc2)c1
- inhibition [1]: -2.56%
- inhibition [2]: -2.33%
- inhibition [3]: -0.9%

Compound: COc1ccc(S(=O)(=O)Nc2cc(C)cc(Br)c2OC)cc1N1CCN(C(=O)C(Cl)(Cl)Cl)CC1
- inhibition [1]: 0.75%
- inhibition [2]: 0.79%
- inhibition [3]: -0.68%

Compound: CCCCNC(=O)[C@H](CC1CCCCC1)NC(=O)c1ccc(O)c(-c2ccc(OC)cc2)c1
- inhibition [1]: 2.45%
- inhibition [2]: 2.88%
- inhibition [3]: 4.23%

Compound: Cn1cncc1CCN(Cc1ccc(-c2ccc(C(F)(F)F)cc2)cc1)C(=O)Cn1c(SCc2cccc(F)c2F)cc(=O)c2ccccc21
- inhibition [1]: 4.77%
- inhibition [2]: 1.65%
- inhibition [3]: 2.14%

Compound: CN(CCN1CCC(c2c[nH]c3ccccc23)CC1)C(=O)OCCCCCNC(=O)/C=C/c1ccc(Cl)c(Cl)c1
- inhibition [1]: 9.15%
- inhibition [2]: 10.3%
- inhibition [3]: 8.82%

Compound: O=C(NC1CCCc2ccccc21)C1CCCN(C(=O)c2ccc(O)c(-c3ccc(Cl)c(Cl)c3)c2)C1 (stereo not drawn)
- inhibition [1]: 1.28%
- inhibition [2]: 2.04%
- inhibition [3]: 2.38%

Compound: CC(C)CNCc1cccc(-c2cccc(CN(CCCN3CCN(C)CC3)C(=O)Nc3ccccc3)c2)c1
- inhibition [1]: 0.02%
- inhibition [2]: -1.73%
- inhibition [3]: 0.33%

Compound: O=C(Nc1ccc(C(F)(F)F)cc1)NC1CCN(CCCCCNC(=O)C2CC2c2ccc(Cl)c(Cl)c2)CC1 (stereo not drawn)
- inhibition [1]: -1.45%
- inhibition [2]: -1.93%
- inhibition [3]: -1.98%

Compound: COc1ccc(C(=O)Nc2cc(Br)c3c(c2)CNCC3)cc1Br
- inhibition [1]: 2.73%
- inhibition [2]: 3.54%
- inhibition [3]: 1.69%

Compound: O=C(NC1CC1)c1ccc(Nc2nccc(-c3c(-c4cccc(NC(=O)c5c(F)cccc5F)c4)nn4ccccc34)n2)cc1
- inhibition [1]: 7.45%
- inhibition [2]: 8.87%
- inhibition [3]: 3.41%

Compound: COc1cccc(OC)c1CN1CCC(N(C)CCCCCCCCCN2CCC(OC(=O)Nc3ccccc3-c3ccccc3)CC2)CC1
- inhibition [1]: 113%
- inhibition [2]: 108%
- inhibition [3]: 111%

Compound: COc1cc(CC2c3cc(O)c(Cl)cc3CCN2C)c(OC)cc1C (stereo not drawn)
- inhibition [1]: 3.63%
- inhibition [2]: 4.4%
- inhibition [3]: 5.31%

Compound: COc1cc(/C=N/Nc2nc(Nc3ccccc3)nc(Nc3ccccc3)n2)ccc1OCc1ccccc1[N+](=O)[O-]
- inhibition [1]: 4.18%
- inhibition [2]: 3.92%
- inhibition [3]: 0.87%

Compound: CCOc1cc2c(cc1OCC)C(c1ccc(O)c(Cl)c1)NCC2 (stereo not drawn)
- inhibition [1]: 11.9%
- inhibition [2]: 13.1%
- inhibition [3]: 10.3%

Compound: CCN(CC)CCN(Cc1ccc(-c2ccc(C#N)cc2)cc1)C(=O)Cn1c(CCc2cccc(F)c2F)nc(=O)c2ccccc21
- inhibition [1]: 2.37%
- inhibition [2]: 0.54%
- inhibition [3]: 3%

Compound: O=C(Nc1ccc(CCNC2=NCCN2)cc1)Nc1ccc(CCNC2=NCCN2)cc1
- inhibition [1]: 3.77%
- inhibition [2]: 3.97%
- inhibition [3]: 3.62%

Compound: CN1CCC(NCc2cccc(-c3cccc(-c4nc5cc(C(F)(F)F)ccc5[nH]4)c3)c2)CC1
- inhibition [1]: 2.34%
- inhibition [2]: 0.79%
- inhibition [3]: 1.42%

Reference: ChEMBL document CHEMBL3433997, “St. Jude Leishmania screening dataset” (2016)
